# PubChem BioAssay (Tox21)
# Results filed as inconclusive are left out. Entries that show only a call come without a potency. The source made the active and inactive calls. Unless noted, the call rests on the fitted dose curve; in most records, active means well fitted curve in the direction sought with a large enough effect in the repeat runs; inconclusive means weak or mixed curves; inactive means no such curve, though single readings can be large; an effect the other way counts as inactive or inconclusive.
# What was measured:
# [1] = qHTS assay to identify small molecule antagonists of the retinoid acid receptor (RAR) signaling pathway - cell viability counter screen (AID 1159551); conditions: C3RL4 cells viability, ATP luminescence (CellTiter-Glo), 6 h; series mostly up to 92.4 µM; further: nearly all actives have a fitted effect of over 35% in size; further: potency means the concentration at half of the fitted maximal effect
# How it was run: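 Seed C3RL4 cells; next day add compound, then retinol to 1 uM final; incubate 6 h at 37 C; add CellTiter-Glo; read luminescence after 30 min at RT.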
# [2] = qHTS assay to identify small molecule antagonists of the retinoic acid receptor (RAR) signaling pathway (AID 1159552; further: nearly all actives have a fitted effect of over 50% in size; further: potency means the concentration at half of the fitted maximal effect); conditions: C3RL4 RARE luciferase reporter, retinol-stimulated, 6 h; series mostly up to 92.4 µM
# How it was run: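 RARE-luc C3RL4 cells; cpds + 1 uM (final) retinol, 6 hr, 37 C/5% CO2; luciferase reagent, 30 min RT, luminescence readout. Inhibitors of retinol-driven signal scored.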
# [3] = qHTS assay to identify small molecule antagonists of the estrogen related receptor (ERR) signaling pathway (AID 1224819; further: nearly all actives have a fitted effect of over 50% in size; further: potency means the concentration at half of the fitted maximal effect); conditions: ERR reporter cell line, luciferase inhibition; series mostly up to 46.1 µM
# How it was run: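 qHTS in ERR cells, 2,000/well, 1536 format. Cpd (DMSO) added after 6 h settle, 18 h 37 C. One-Glo luminescence, 30 min RT.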
# [4] = qHTS assay to identify small molecule agonists of the estrogen related receptor (ERR) signaling pathway (AID 1224820); conditions: ERR reporter cell line, luciferase agonist mode; series mostly up to 46.1 µM
# How it was run: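 ERR reporter cell line (from NTP), 2,000 cells/well, incubated 6 h before compound addition, then 18 h at 37 C. Luminescence measured 30 min after One-Glo reagent at room temperature.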
# [5] = test system: estrogen-related receptor alpha (ERRalpha) with PGC-1alpha coactivator, human; assay: qHTS assay to identify small molecule antagonists of the estrogen related receptor signaling pathway with the pleiotropic PPARgamma coactivator (PGC) (AID 1224821; calls by dose curve;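 further: lower luminescence signal means antagonism of PGC/ERR signalling; nearly all actives have a fitted effect of over 50% in size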); conditions: ERR/PGC reporter cell line, luciferase, antagonist mode; series mostly up to 46.1 µM
# How it was run: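 PGC/ERR reporter cell line, plated 6 h before compound addition, then exposed 18 h at 37 °C. Luciferase activity read by luminescence 30 min after One-Glo addition; decrease indicates antagonism.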
# [6] = qHTS assay to identify small molecule agonists of the RXR signaling pathway - cell viability counter screen (AID 1159529); conditions: RXR-alpha-bla HEK293T viability, CellTiter-Glo, 16 h; series mostly up to 76.8 µM; further: nearly all actives have a fitted effect of over 50% in size; further: potency means the concentration at half of the fitted maximal effect
# How it was run: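 RXR-alpha-UAS-bla HEK 293T cells in medium with 2% charcoal-stripped FBS were preincubated 5 hr, then exposed to compounds for 16 hr at 37 C. Viability was read as CellTiter-Glo luminescence after 30 min at room temperature.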
# [7] = qHTS assay to identify small molecule agonists of the retinoic acid receptor (RAR) signaling pathway (AID 1159553); conditions: C3RL4 RARE luciferase reporter, agonist, 6 h; series mostly up to 73.3 µM; further: potency means the concentration at half of the fitted maximal effect
# How it was run: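 Activation of retinol signaling was monitored via a RARE luciferase reporter in C3RL4 cells. After 6 hr compound treatment at 37 C, detection reagent was added for 30 min at room temperature before luminescence reading.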
# [8] = qHTS assay to identify small molecule agonists of the estrogen related receptor signaling pathway with the pleiotropic PPARgamma coactivator (PGC) (AID 1224823); conditions: ERR/PGC reporter cell line, luciferase agonist mode; series mostly up to 46.1 µM; further: potency means the concentration at half of the fitted maximal effect
# How it was run: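 PGC/ERR reporter cells seeded 6 h, then exposed to compounds (23 nL in DMSO) for 18 h at 37 C. One-Glo luciferase luminescence read after 30 min at room temperature.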
# [9] = qHTS assay to identify small molecule antagonists of the estrogen related receptor signaling pathway with the pleiotropic PPARgamma coactivator (PGC) cell viability counter screen (AID 1224822;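 further: viability read after 17.5 h compound exposure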); conditions: ERR/PGC reporter cell line viability counter screen; series mostly up to 46.1 µM
# How it was run: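 Compounds in DMSO, with positive and negative controls, were applied to PGC/ERR cells (2,000/well) and left 17.5 h at 37 C before CellTiter-Fluor detection.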
smiles,measurement,setting,value
CNCCCC1c2ccccc2C=Cc2ccccc21,Potency,[1],inactive
same,Potency,[2],23.7 µM (active)
same,Potency,[3],inactive
same,outcome,[4],inactive
same,Potency,[5],inactive
O=C(O)c1cccc(O)c1,Potency,[6],inactive
same,Potency,[2],inactive
same,Potency,[7],inactive
C/C=C/C=C/CCCCCCCO,Potency,[6],inactive
same,Potency,[7],inactive
CCNC(=O)N1CCN(CCCC(c2ccc(F)cc2)c2ccc(F)cc2)CC1,Potency,[1],inactive
same,Potency,[7],inactive
same,Potency,[3],8.1 µM (active)
same,outcome,[4],inactive
same,Potency,[8],inactive
O=C(N/N=C/c1ccc([N+](=O)[O-])o1)c1ccc(O)cc1,Potency,[6],inactive
same,Potency,[7],inactive
OCCSc1ccccc1,Potency,[1],inactive
CN(C)CCOC1=Cc2ccccc2Sc2ccc(Cl)cc21,Potency,[7],inactive
CC1=C(/C=C/C(C)=C\C=C\C(C)=C\C(=O)O)C(C)(C)CCC1,Potency,[1],inactive
same,Potency,[2],inactive
same,Potency,[7],0.0686 µM (active)
CSc1ccc(Oc2ccc(S(N)(=O)=O)cc2CN(C)C)cc1C,Potency,[1],inactive
CC1CC(O)CC(C)(C)C1 (stereo not drawn),Potency,[1],inactive
same,Potency,[2],inactive
same,Potency,[7],inactive
CC1CC(=O)NN=C1c1ccc(NCC(C)(C)NCC(O)COc2cc(Cl)ccc2C#N)cc1 (stereo not drawn),Potency,[1],inactive
same,Potency,[2],inactive
same,Potency,[7],inactive
O=C(Nc1ccccc1)Nc1ccccc1,Potency,[1],inactive
same,Potency,[2],inactive
same,Potency,[7],2.18 µM (active)
CCCCC1C(=O)N(c2ccccc2)N(c2ccc(O)cc2)C1=O (stereo not drawn),Potency,[2],inactive
NC(=O)N(O)[C@@H]1COc2cc(OCc3ccccc3)ccc21,Potency,[1],inactive
CCCCN(CCCC)C(=S)SSC(=S)N(CCCC)CCCC,Potency,[6],48.5 µM (active)
same,Potency,[2],inactive
same,Potency,[7],1.52 µM (active)
NC(=O)Cn1c(=O)cc(CCN2CCN(c3nccc4sccc34)CC2)c2ccc(F)cc21,Potency,[1],inactive
CCc1nn(CCCN2CCN(c3cccc(Cl)c3)CC2)c(=O)n1CCOc1ccccc1,Potency,[1],inactive
Fc1ccccc1[C@@H](F)COC1CCC(Nc2ncnc3[nH]ncc23)CC1 (stereo partly drawn),Potency,[1],inactive
same,Potency,[2],inactive
same,Potency,[7],inactive
COc1cc2c(cc1OC)-c1cc(=Nc3c(C)cc(C)cc3C)n(C)c(=O)n1CC2,Potency,[1],inactive
same,Potency,[2],inactive
same,Potency,[3],17.4 µM (active)
same,outcome,[4],inactive
same,Potency,[5],inactive
same,Potency,[8],inactive
COC(=O)Nc1nc2ccc(C(=O)c3cccs3)cc2[nH]1,Potency,[6],inactive
same,Potency,[2],inactive
same,Potency,[7],inactive
same,Potency,[3],inactive
same,outcome,[4],inactive
same,Potency,[5],inactive
same,outcome,[9],inactive
same,Potency,[8],1.96 µM (active)
CC(=O)[C@H]1CC[C@H]2[C@@H]3C=CC4=CC(=O)CC[C@@]4(C)[C@@H]3CC[C@]12C,Potency,[1],inactive
same,Potency,[2],inactive
same,Potency,[7],inactive
Cc1cnc(C)c(C)n1,Potency,[1],inactive
same,Potency,[2],inactive
same,Potency,[7],inactive
CCOC(=O)CC(=O)C(=O)OCC,Potency,[1],inactive
same,Potency,[2],inactive
same,Potency,[7],inactive
CC1=CC(O)CC(C)(C)C1 (stereo not drawn),Potency,[6],inactive
same,Potency,[2],inactive
same,Potency,[7],inactive
C[Si](NC1CCCCC1)(NC1CCCCC1)NC1CCCCC1,Potency,[2],inactive
same,Potency,[7],inactive
CC(=O)Nc1ccc(N)cc1,Potency,[6],inactive
same,Potency,[7],inactive
CCOC(=O)/C=C/C(=O)O,Potency,[1],inactive
C=CCNc1nc(NCC=C)nc(N2CCN(C(c3ccc(F)cc3)c3ccc(F)cc3)CC2)n1,Potency,[1],inactive
same,Potency,[2],inactive
same,Potency,[7],inactive
O=C(CCCN1CCN(c2ccc(F)cc2)CC1)NC1c2ccccc2CSc2ccccc21 (stereo not drawn),Potency,[1],inactive
CO[C@H]1C=CO[C@@]2(C)Oc3c(C)c(O)c4c(O)c(c5c(c4c3C2=O)=NC2(CCN(CC(C)C)CC2)N=5)NC(=O)/C(C)=C\C=C/[C@H](C)[C@H](O)[C@@H](C)[C@@H](O)[C@@H](C)[C@H](OC(C)=O)[C@@H]1C,Potency,[6],inactive
same,Potency,[7],inactive
C(=C\c1ccccc1)/CN1CCN(C(c2ccccc2)c2ccccc2)CC1,outcome,[9],inactive
Cc1cc2nc3ccc(=[N+](C)C)cc-3sc2cc1N,Potency,[1],26.6 µM (active)
same,Potency,[2],inactive
same,Potency,[7],1.88 µM (active)
